# Records with an inconclusive call do not appear. The source made the active and inactive calls. Calls come from the whole dose curve; as a rule, active = well fitted inhibition curve with a large enough effect; inconclusive = small, poorly fitted or top-dose-only effect; inactive = flat fitted curve, though single readings scatter. Where a SMILES comes first, the peptide text is derived from it.
# Target: Phospholipid hydroperoxide glutathione peroxidase GPX4 (Homo sapiens) (UniProt P36969)
# Experiment: Primary qHTS Assay for Inhibitors of Recombinant Selenoprotein Glutathione Peroxidase 4 (GPX4) (AID 1845192); note: nearly all actives have a fitted effect of over 65% in size
# Conditions: recombinant GPX4, GR-coupled NADPH fluorescence, 15 min; series mostly up to 27.8 µM; activity change, negative = inhibition: at the top concentration
# Summary of the method: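 Steps: GPX4 plus compound, 30 min RT; add GR/GSH/NADPH master mix; start with cumene hydroperoxide; read 340/450 nm fluorescence at 0 and 15 min. Finals were 200 nM GPX4, 1 mM GSH, 0.5 mM CHP, 0.5 mM NADPH, 100 nM GR.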
# % is set by controls: 0 for no effect and ±100 for the full control effect.
# Phospholipid hydroperoxide glutathione peroxidase GPX4 (Homo sapiens), sequence (P36969 whole entry, looked up): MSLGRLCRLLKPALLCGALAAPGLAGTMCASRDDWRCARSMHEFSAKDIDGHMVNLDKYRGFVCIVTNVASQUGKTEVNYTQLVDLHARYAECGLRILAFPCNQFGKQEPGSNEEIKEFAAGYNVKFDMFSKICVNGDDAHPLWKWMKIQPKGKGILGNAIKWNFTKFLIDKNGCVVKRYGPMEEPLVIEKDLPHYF
Molecule,"activity change, negative = inhibition",outcome
CC[C@@H]1C(=O)O[C@]23C=C[C@@H]4C(C(=O)OC)=CO[C@H](O[C@@H]12)[C@@H]43,-4% [at 50 µM] (inactive),–
C=C1CC[C@]2(C(=O)O[C@@H]3O[C@H](CO)[C@@H](O)[C@H](O)[C@H]3O)CC[C@]3(C)C(=CCC4[C@@]5(C)C[C@H](O)[C@@H](O[C@@H]6O[C@H](C(=O)O)[C@@H](O)[C@H](O)[C@H]6O)[C@](C)(C=O)C5CC[C@]43C)C2C1 (some centres undefined),3.97% [at 15.3 µM] (inactive),–
C[C@@H]1O[C@@H](O[C@H]2[C@H](O)[C@@H](O)[C@H](OC(=O)[C@]34CCC(C)(C)C[C@H]3C3=CCC5[C@@]6(C)CC[C@H](O[C@@H]7O[C@H](C(=O)O)[C@@H](O)[C@H](O)[C@H]7O)C(C)(C)C6CC[C@@]5(C)[C@]3(C)CC4)O[C@@H]2CO)[C@H](O)[C@H](O)[C@H]1O (some centres undefined),1.79% [at 15.3 µM] (inactive),–
CC(=O)C1CCC(=O)N1Cc1ccccc1 (centres undefined),1.68% [at 50 µM] (inactive),–
H-DPPDPDRFYGMM-NH2,2.71% [at 15.3 µM] (inactive),–
C[C@@H]1O[C@@H](O[C@H]2[C@H](O)[C@@H](O)[C@H](OC[C@H]3O[C@@H](OC(=O)[C@]45CCC(C)(C)C[C@H]4C4=CCC6[C@@]7(C)C[C@@H](O)[C@H](O)[C@@](C)(CO)C7[C@H](O)C[C@@]6(C)[C@]4(C)CC5)[C@H](O)[C@@H](O)[C@@H]3O)O[C@@H]2CO)[C@H](O)[C@H](O)[C@H]1O (some centres undefined),-1.06% [at 15.3 µM] (inactive),–
COc1cccc(Cn2ncc3c4sc(S(C)=O)cc4n(C)c3c2=O)c1 (centres undefined),-3.89% [at 50 µM] (inactive),–
CCCC1=CC2=C(CO1)C(=O)C(C)(O)C(OC(=O)c1c(C)cc(OC)cc1O)C2 (centres undefined),-8.92% (inactive),–
CO[C@H]1c2cc(C(C)C)c(O)c(O)c2[C@@]23CCCC(C)(C)C2[C@@H]1OC3=O (some centres undefined),-6.48% (inactive),–
C=C1CCC2C(C)(C)CC(O)CC2(C)C1CCC(C)CCOC(=O)CCC(=O)O (centres undefined),-38.5% (inactive),–
CC(=O)O[C@@H](C[C@@H]1C=C(C)C(=O)O1)[C@H](C)[C@H]1CCC2[C@@]3(C)CC[C@H](O[C@@H]4O[C@H](CO)[C@@H](O)[C@H](O)[C@H]4O[C@@H]4O[C@@H](C)[C@H](O)[C@@H](O)[C@H]4O)C(C)(C)C3CC[C@@]2(C)[C@@]12COC(=O)C2 (some centres undefined),4.31% [at 15.3 µM] (inactive),–
CC1CC2(O)OC(=O)C3=C2C(CCC3)[C@@]12C[C@@H](c1ccoc1)OC2=O (some centres undefined),2.98% (inactive),–
COc1cc(C(=O)OCC2=CCC3C(C(=O)O)=COC(O[C@@H]4O[C@H](CO)[C@@H](O)[C@H](O)[C@H]4O)C23)ccc1O (some centres undefined),-6.14% (inactive),–
CC(=O)O[C@H]1[C@H](O[C@H]2CC[C@]34C[C@]35CC[C@]3(C)[C@@H]([C@@]6(C)CC[C@@H](C(C)(C)O)O6)[C@@H](O)C[C@@]3(C)[C@@H]5C[C@H](O[C@@H]3O[C@H](CO)[C@@H](O)[C@H](O)[C@H]3O)[C@H]4C2(C)C)OC[C@@H](OC(C)=O)[C@@H]1O,-0.969% [at 50 µM] (inactive),–
CC(C)[C@@H](C(=O)O)N1Cc2c(cc(O)c3c2O[C@]2(C3)[C@H](C)CCC3C(C)(C)[C@H](O)[C@H](O)C[C@@]32C)C1=O (some centres undefined),-18.3% (inactive),–
C/C=C/C=C/[C@@H]1O[C@](O)([C@H](CC)C(=O)NC/C=C/C=C(\C)[C@@H](OC)[C@@H](C)[C@@H]2O[C@H](/C=C/C=C/C=C(\C)C(=O)c3c(O)ccn(C)c3=O)[C@H](O)[C@@H]2O)[C@H](O)[C@H](O)C1(C)C,3.88% [at 15.3 µM] (inactive),–
CCCCC(=O)N1c2ccccc2NC2=C(C(=O)CCC2)C1c1ccccc1Cl (centres undefined),3.86% [at 50 µM] (inactive),–
CC(C)(O)C(O)C(=O)OCc1ccc(O[C@@H]2O[C@H](CO)[C@@H](O)[C@H](O)[C@H]2O)cc1 (some centres undefined),2.54% (inactive),–
COc1cc(C)c(C(=O)NC2C(C)OC(OC3CCC(C)C4C3C=C(C)C3/C(C)=C\CC/C(C)=C/C5(C)C=C(C(=O)O)C(C)CC56OC(=O)/C(=C(\O)C34C)C6=O)C(O)C2(C)O)c(O)c1 (centres undefined),–,inactive [at 15.3 µM]
CC1=C2C[C@@]3(C)[C@@H](CCC[C@@H]3C)C[C@@]2(O)OC1=O,-8.31% [at 50 µM] (inactive),–

Molecule,"activity change, negative = inhibition",outcome
C/C=C1/CC2C(=O)Nc3cc(O)c(OC)cc3C(=O)N2C1 (centres undefined),4.97% (inactive),–
CC(=O)NC(Cc1ccccc1)C(=O)NC(C(=O)O)C(C)C (stereo not drawn) (Ac-Phe-Val-OH; configuration not given here),-12.3% [at 50 µM] (inactive),–
COc1ccc(C2(O)c3ccccc3NC(=O)C2OC)cc1 (centres undefined),0.622% [at 50 µM] (inactive),–
Cc1oc(S(=O)(=O)N2CCCCC2)cc1NC(=O)Nc1ccccc1,-13.6% [at 50 µM] (inactive),–
O=C(/C=C/c1ccc(O)cc1)OC[C@H]1O[C@@H](O/C(=C\c2ccccc2)C(=O)O)[C@H](O)[C@@H](O)[C@@H]1O,–,inactive
COC(=O)C1=CO[C@@H](O[C@@H]2O[C@H](CO)[C@@H](O)[C@H](O)[C@H]2O)/C(=C\CO)[C@@H]1CC(=O)OCCc1ccc(O)cc1,–,inactive
C=CC(C)(C)C12Nc3c(ccc4c3OC(C)(C)C=C4)C1(O)CC1C(=O)N3CCCC3C(=O)N12 (centres undefined),-15.8% (inactive),–
CC(=O)O[C@@H]1[C@H](O[C@@H]2OC[C@](O)(CO)[C@H]2O)[C@@H](O[C@@H]2O[C@@H](C)[C@H](O)[C@@H](O[C@@H]3O[C@H](CO)[C@@H](O)[C@H](O)[C@H]3O)[C@H]2O)[C@H](OC(=O)[C@]23CCC(C)(C)C[C@H]2C2=CCC4[C@@]5(C)C[C@H](O)[C@H](O[C@@H]6O[C@H](C(=O)O)[C@@H](O)[C@H](O)[C@H]6O)[C@@](C)(C(=O)O)C5CC[C@@]4(C)[C@]2(C)CC3)O[C@@H]1C (some centres undefined),1.75% [at 9.73 µM] (inactive),–
COc1ccc(CC(NC(C)=O)C(=O)O)cc1 (centres undefined),–,inactive [at 50 µM]
COC1CC(O[C@H]2CC[C@@]3(C)C(=CC[C@]4(O)C3[C@H](O)[C@@H](O)[C@]3(C)[C@@H]([C@H](C)O)CC[C@@]34O)C2)OC(C)C1OC1CC(OC)C(OC2CC(OC)C(OC3OC(C)C(OC4OC(CO)C(O)C(O)C4O)C(OC)C3O)C(C)O2)C(C)O1 (some centres undefined),3.98% [at 15.3 µM] (inactive),–
C=CC(C)(O)CC/C=C(\C)C(=O)O[C@@H]1[C@@H](O)[C@H](OC(C)(C=C)CC/C=C(\C)C(=O)O)O[C@H](CO)[C@H]1OC(=O)/C(C)=C/CCC(C)(O)C=C (some centres undefined),-3.14% [at 15.3 µM] (inactive),–
CC(=O)O[C@@H]1C=C2[C@H](CC[C@@]3(C)[C@@]2(O)CC[C@H]2Cc4c([nH]c5ccccc45)[C@@]23C)O[C@@H]1C(C)(C)O,-7.55% (inactive),–
O=C(OC[C@H]1O[C@@H](Oc2ccccc2CO)[C@H](O)[C@@H](O)[C@@H]1O)c1ccccc1,-0.0709% (inactive),–
CC1(C)CC[C@]2(C(=O)O[C@@H]3O[C@H](CO[C@@H]4O[C@H](CO)[C@@H](O)[C@H](O)[C@H]4O)[C@@H](O)[C@H](O[C@@H]4O[C@H](CO)[C@@H](O)[C@H](O)[C@H]4O)[C@H]3O)[C@H](O)C[C@]3(C)C(=CCC4[C@@]5(C)CC[C@H](O[C@@H]6OC[C@@H](O)[C@H](O)[C@H]6O)[C@@](C)(C(=O)O)C5CC[C@]43C)[C@@H]2C1 (some centres undefined),–,inactive [at 15.3 µM]
C=C1CC[C@@]2(OC1)O[C@H]1CC3[C@@H]4CC=C5C[C@H](O[C@H]6OC[C@@H](O)C(O)[C@@H]6O[C@@H]6O[C@@H](C)[C@H](O)[C@@H](O[C@@H]7O[C@H](CO)[C@@H](O)[C@H](O)[C@H]7O)[C@H]6O)C[C@@H](O)[C@]5(C)C4CC[C@]3(C)[C@H]1[C@@H]2C (some centres undefined),-6.68% [at 15.3 µM] (inactive),–
O=C(OC[C@H]1O[C@@H](Oc2ccccc2COC(=O)C2(O)C=CCCC2O)[C@H](O)[C@@H](O)[C@@H]1O)c1ccccc1 (some centres undefined),3.71% (inactive),–
CNC(C)C(=O)NC(C(=O)N1CCCC1C(=O)Nc1cccc2ncccc12)C(C)C (centres undefined),-2.14% [at 50 µM] (inactive),–
CC1(C)CC[C@]2(C(=O)O[C@@H]3O[C@H](CO[C@@H]4O[C@H](CO)[C@@H](O)[C@H](O)[C@H]4O)[C@@H](O)[C@H](O[C@@H]4O[C@H](CO)[C@@H](O)[C@H](O)[C@H]4O)[C@H]3O)CC[C@]3(C)C(=CCC4[C@@]5(C)CC[C@H](O[C@@H]6OC[C@@H](O)[C@H](O)[C@H]6O)[C@@](C)(C(=O)O)C5CC[C@]43C)[C@@H]2C1 (some centres undefined),–,inactive [at 15.3 µM]
O=C(O)CC/C=C\C[C@H]1CO[C@@H](c2ccccc2Cl)O[C@H]1c1ccccc1O,2.31% [at 50 µM] (inactive),–

# From PubChem BioAssay (NCATS)
